Bioassay records (PubChem BioAssay)
TRAIL sens C8 – sensitizes caspase-8 expressing cells to TRAIL. NB7+C8 cells + TRAIL, ATPlite viability luminescence. 1% of 360,000 active. inhibition (viability loss, TRAIL sensitization), % at 10 µM;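 active = compounds causing at least 50% loss of cell viability in the single-dose screen, relative to plate controls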
PPC-1+TRAIL kill – compounds killing PPC-1 cancer cells with TRAIL present (potentiator screen, no TRAIL-free arm); PPC-1 cells + TRAIL, ATPLite viability luminescence; cell killing (% activity), % at 4 µM or 5 µM; 0.41% of 220,000 active;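 active = cell killing above 50% in the first pass at 4 µM, then a duplicate retest at 5 µM averaging 50% or more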
Platelet DG rel – platelet dense granule release activity; 0.22% of 300,000 active; inhibition, %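 (compounds screened at 7.5 µM in platelet-rich plasma)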; human platelet-rich plasma, SFLLRN dense granule ATP release, luminescence; AID 1663;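 active = mean replicate score, as percent of positive control, at or above 50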
TROY NFkB inh – blocks TROY-dependent signaling in reporter cells | 0.98% of 360,000 active | inhibition, % at 10 µM | Q293 LMP1-TROYcd NF-kB luciferase reporter, 4 h | AID 1347056;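 active = compounds whose plate-normalised and pattern-corrected inhibition of the luciferase reporter signal at the single screening dose is 50% or more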
TWEAK Fn14 block – inhibitors of TWEAK-Fn14 interaction signaling. TWEAK-stimulated Fn14 reporter cells, luciferase luminescence, 8 h. inhibition, % at 10 µM. 2% of 360,000 active. AID 1159606; in the data active = inhibition above about 50%
HSP90 inh – inhibitors of HSP90 luciferase refolding in rabbit reticulocyte lysate. inhibition, % at 5.6 µM. luciferase refolding luminescence, 3 h. 0.91% of 290,000 active;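 active = inhibition above the screen-wide mean plus 3 SD, computed separately per campaign, cut at about 16% in these data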;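 note: inhibitors lower the luminescence because luciferase stays unfolded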
HSP90 inh confirm – confirmation of HSP90 inhibitors. shares compounds with HSP90 inh. rabbit reticulocyte lysate, luciferase refolding luminescence, 3 h. inhibition, % at 5.9 µM. 64% of 2,300 active. AID 1846; in the data active = inhibition above about 18%
FLuc counter – blocks native firefly luciferase in HSP90 counter-screen; shares compounds with HSP90 inh; purified native firefly luciferase, luminescence; inhibition, % at 5.9 µM; 48% of 2,300 active; AID 1847;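 active = inhibition above the mean inhibition of all tested sample wells plus 3 SD, cut at about 10% in these data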
Target sequence (P08659 whole entry, looked up): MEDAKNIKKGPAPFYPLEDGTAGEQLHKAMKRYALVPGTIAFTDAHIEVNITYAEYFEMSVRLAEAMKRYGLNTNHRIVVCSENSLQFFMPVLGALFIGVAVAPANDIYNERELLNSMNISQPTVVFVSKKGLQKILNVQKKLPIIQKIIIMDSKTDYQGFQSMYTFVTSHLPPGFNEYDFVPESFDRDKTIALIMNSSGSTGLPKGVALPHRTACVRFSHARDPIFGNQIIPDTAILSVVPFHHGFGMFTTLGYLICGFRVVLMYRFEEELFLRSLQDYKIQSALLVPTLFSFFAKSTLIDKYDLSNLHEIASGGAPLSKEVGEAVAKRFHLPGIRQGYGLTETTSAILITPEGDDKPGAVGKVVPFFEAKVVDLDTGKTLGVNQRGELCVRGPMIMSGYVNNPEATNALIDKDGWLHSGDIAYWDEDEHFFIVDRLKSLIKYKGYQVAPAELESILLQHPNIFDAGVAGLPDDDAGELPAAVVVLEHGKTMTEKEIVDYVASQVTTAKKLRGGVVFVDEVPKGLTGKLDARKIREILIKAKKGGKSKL
Each line names hits and unclear results; the compound was inactive in the other large screens (follow-up assays come after a bar, where shown). Shown are actives, neighbours in structure and some others; about 3.5% of the full set was active somewhere.

CCCCCC[N+](C)(C)CCSSCC[N+](C)(C)CCCCCC	none
COc1ccc2nc(N=NC3=C(O)CC(C)(C)CC3=O)sc2c1	none
c1ccc(-c2cn3ccccc3n2)cc1	none (no result: PPC-1+TRAIL kill, Platelet DG rel, HSP90 inh)
CC(C)(C)c1ccc(C(=O)N2CCN(Cc3ccccc3)CC2)cc1	HSP90 inh 22 (no result: PPC-1+TRAIL kill) | HSP90 inh confirm inactive | FLuc counter inactive
Cc1ccc(C)c(OCCC(=O)OC(C)C(=O)Nc2c(C)n(C)n(-c3ccccc3)c2=O)c1 (stereo not drawn)	none (no result: PPC-1+TRAIL kill, HSP90 inh)
Cc1nc(NC(=O)c2ccc(OCC(C)C)cc2)sc1Cc1ccc2c(c1)OCO2	HSP90 inh 32 | HSP90 inh confirm inactive | FLuc counter inactive
CCN(CC)S(=O)(=O)c1ccc(C)c(NC(=O)CN2CCN(Cc3ccccc3)CC2)c1	HSP90 inh 29 | HSP90 inh confirm inactive | FLuc counter inactive
COc1ccc(N(CC(=O)NCc2ccc(F)cc2)C(=O)Cn2nnc(-c3ccc(C)o3)n2)cc1OC	HSP90 inh 49.1 (no result: PPC-1+TRAIL kill) | HSP90 inh confirm inactive | FLuc counter inactive
O=C(CNc1cccc2ccccc12)N/N=C/c1ccc(C(=O)O)cc1	none
COC(=O)c1ccc2nc(NC(=O)C3CCCCC3)sc2c1	HSP90 inh 18.2 | HSP90 inh confirm 35.2 | FLuc counter inactive
COC(=O)C1=C(C)N(Cc2ccccc2)C(=NCc2ccc(OC)cc2)N[C@H]1c1cccc(F)c1	none (no result: PPC-1+TRAIL kill)
Cc1ccc(/C=C/c2nnc(-c3ccc(C)cc3)o2)cc1	HSP90 inh 32 | HSP90 inh confirm inactive | FLuc counter inactive
Oc1c(Br)cc(Br)cc1CNn1cnnc1	HSP90 inh 67 (no result: PPC-1+TRAIL kill) | HSP90 inh confirm inactive | FLuc counter inactive
O=S(=O)(c1cc(Cl)cc(Cl)c1)N1CCC2CC1c1cc(Cl)ccc12 (stereo not drawn)	none (no result: PPC-1+TRAIL kill, Platelet DG rel, HSP90 inh)
Cc1nc2ccc(C(=O)N3c4ccccc4CC3C)cc2s1 (stereo not drawn)	none
COc1ccc(NS(=O)(=O)c2ccc3c(c2)NC(=O)CC(=O)N3)cc1OC	none (no result: PPC-1+TRAIL kill)
Cc1[nH]c(-c2ccc3c(c2)OCO3)nc1C(=O)O	none
CCN1CCN(Cc2ccc(NC(=O)c3ccc(C)c(NC(=O)c4cccc(-c5cn[nH]c(=O)c5)c4)c3)cc2C(F)(F)F)CC1	HSP90 inh 19.5 (no result: PPC-1+TRAIL kill) | HSP90 inh confirm 18.7 | FLuc counter inactive
CSc1nnc(NC(=O)c2ccc3c(c2)OCO3)s1	TRAIL sens C8 74, TROY NFkB inh 71, TWEAK Fn14 block 92, HSP90 inh 54 (no result: PPC-1+TRAIL kill) | HSP90 inh confirm 82 | FLuc counter 72
Cn1c(=O)c2c(O)c([N+](=O)[O-])c(=O)n(C)c2n(C)c1=O	none
COc1ccccc1NS(=O)(=O)c1cccc(C(=O)NCc2ccncc2)c1	none (no result: PPC-1+TRAIL kill, HSP90 inh)
COc1ccc(NC(=O)N2CCCC(c3nc(-c4ccc(C(C)C)cc4)no3)C2)cc1 (stereo not drawn)	TROY NFkB inh 68.9, TWEAK Fn14 block 59.4, HSP90 inh 65.4 | HSP90 inh confirm inactive | FLuc counter inactive
C[C@@H]1C=C(C(=O)N2CCN(Cc3ccc4c(c3)OCO4)CC2)O[C@H](OCCCCO)C1	none
c1ccc2c(-c3cc(C4CCNCC4)[nH]n3)cccc2c1	none
COc1ccc(C(=O)/C=C/Nc2cc(C)ccn2)cc1	TRAIL sens C8 61.4, Platelet DG rel inconclusive, TWEAK Fn14 block 74.8, HSP90 inh 31.0 | HSP90 inh confirm 68.5 | FLuc counter 54.8
Cc1ccc(OCc2ccc(C(=O)O)o2)c([N+](=O)[O-])c1	HSP90 inh 20 | HSP90 inh confirm 44 | FLuc counter inactive
CCOC(=O)c1ccc(NCc2cccnc2)cc1	none (no result: PPC-1+TRAIL kill)
CC(=O)Oc1cc(OC(C)=O)c2c(C)cc(=O)oc2c1	HSP90 inh 21.2 | HSP90 inh confirm inactive | FLuc counter inactive
O=C(NCc1cn2ccsc2n1)c1cccc(C(F)(F)F)c1	none
Cc1[nH]c2ccccc2c1C(C#N)(C#N)C1C(=O)c2ccccc2C1=O	TROY NFkB inh 53, TWEAK Fn14 block 97, HSP90 inh 77 | HSP90 inh confirm 79 | FLuc counter inactive
CCCSc1ccc2nc(-c3ccccc3)cn2c1	TRAIL sens C8 92.0, PPC-1+TRAIL kill 84.6, Platelet DG rel 75.3, TROY NFkB inh 77.9, TWEAK Fn14 block 97.3, HSP90 inh 45.8 | HSP90 inh confirm 90.2 | FLuc counter 82.9
CSC(=NCc1ccco1)NC#N	none
C/C(=N\Nc1nncc2ccccc12)c1cccc(OC(F)F)c1	TRAIL sens C8 80.9, HSP90 inh 24.8 (no result: PPC-1+TRAIL kill) | HSP90 inh confirm 39.8 | FLuc counter 23.2
C=CCc1ccc(OCc2ccc(C(=O)O)o2)c(OC)c1	HSP90 inh 86 (no result: PPC-1+TRAIL kill) | HSP90 inh confirm 83 | FLuc counter 46
O=C(NCC(=O)N(c1ccccc1)C(C(=O)NC1CCCCC1)c1cccnc1)c1ccco1 (stereo not drawn)	none (no result: PPC-1+TRAIL kill)
Oc1ccc(/C=N/Nc2ccc(C(F)(F)F)cn2)c(O)c1	none (no result: PPC-1+TRAIL kill)
O=C(Nc1ccccn1)c1onc2c1CCCC2	TRAIL sens C8 77, PPC-1+TRAIL kill 67, TROY NFkB inh 59, TWEAK Fn14 block 89, HSP90 inh 36 | HSP90 inh confirm 76 | FLuc counter 68
Cc1c(C(=O)N2CCC2(C)C(=O)O)oc2ccccc12 (stereo not drawn)	none (no result: PPC-1+TRAIL kill, Platelet DG rel, HSP90 inh)
COc1ccc(/C=C/C(=O)Nc2ccccc2C(=O)O)cc1OC	TROY NFkB inh 84.2, TWEAK Fn14 block 98.5, HSP90 inh 71.9 | HSP90 inh confirm 54.7 | FLuc counter 52.3
O=C(CCNC(=O)c1ccccc1Cl)Nc1ccc2c(c1)OCO2	none
Cc1ccc2nc(SCC3CCCCO3)[nH]c2c1 (stereo not drawn)	TWEAK Fn14 block 71, HSP90 inh 30 | HSP90 inh confirm 64 | FLuc counter 61
O=C(NC1=NCCS1)C1COc2ccccc2O1 (stereo not drawn)	TROY NFkB inh 86, TWEAK Fn14 block 106, HSP90 inh 79 | HSP90 inh confirm 92 | FLuc counter 81
C/C(=N\Nc1nncc2ccccc12)c1ccc(O)cc1	TRAIL sens C8 59.8, HSP90 inh 20.3 (no result: PPC-1+TRAIL kill) | HSP90 inh confirm 31.7 | FLuc counter 12.1
CC1(c2nnc(-c3ccncc3)o2)CC(c2ccc([N+](=O)[O-])cc2)=NO1 (stereo not drawn)	none (no result: HSP90 inh)
Cc1c(Cl)cccc1NC(=O)CCCn1cnc([N+](=O)[O-])n1	HSP90 inh 18 | HSP90 inh confirm inactive | FLuc counter inactive
CC(=O)Nc1cccc(-c2cn3ccccc3n2)c1	none
Cc1ccc2c(c1)C(c1ccccc1)N(C(=O)c1c(F)cccc1Cl)CC(=O)N2 (stereo not drawn)	HSP90 inh 17 (no result: PPC-1+TRAIL kill) | HSP90 inh confirm inactive | FLuc counter inactive
O=C(Cn1cnc2ccc(Cl)cc2c1=O)NC1CCS(=O)(=O)C1 (stereo not drawn)	none (no result: PPC-1+TRAIL kill, Platelet DG rel, HSP90 inh)
Cc1oc2cc3c(C(=O)N4CCCCC4)c(C)oc3cc2c1C(=O)N1CCCCC1	TROY NFkB inh 60, TWEAK Fn14 block 74, HSP90 inh 74 | HSP90 inh confirm 68 | FLuc counter 33
CCOc1ccc(NC(=O)c2[nH]c(C)c(C(C)=O)c2C)cc1	HSP90 inh 19 (no result: PPC-1+TRAIL kill) | HSP90 inh confirm inactive | FLuc counter inactive
O=C(COc1ccc2c(c1)OCO2)Nc1nccs1	TRAIL sens C8 52.6, TWEAK Fn14 block 66.0, HSP90 inh 37.1 (no result: PPC-1+TRAIL kill) | HSP90 inh confirm 52.7 | FLuc counter 36.4
